Measured values: article PMC7862700, “An all-to-all approach to the identification of sequence-specific readers for epigenetic DNA modifications on cytosine”

What was measured:
Assay in all cases: DAPPL (digital affinity profiling via proximity ligation, sequencing); 10 mM Tris-HCl pH 7.5, 50 mM NaCl, 1 mM DTT, 4% glycerol, room temperature, 30 min; GST-TFs on glutathione beads, 16-mer random dsDNA library, 0.1% formaldehyde crosslink after washing; high values mean tight binding
Conditions in all cases: protein: recombinant; tags: N-terminal GST; dsDNA, one strand shown
ERF = molecular target: T1, ERF (Homo sapiens, UniProt P50548 1-548)
T1 sequence: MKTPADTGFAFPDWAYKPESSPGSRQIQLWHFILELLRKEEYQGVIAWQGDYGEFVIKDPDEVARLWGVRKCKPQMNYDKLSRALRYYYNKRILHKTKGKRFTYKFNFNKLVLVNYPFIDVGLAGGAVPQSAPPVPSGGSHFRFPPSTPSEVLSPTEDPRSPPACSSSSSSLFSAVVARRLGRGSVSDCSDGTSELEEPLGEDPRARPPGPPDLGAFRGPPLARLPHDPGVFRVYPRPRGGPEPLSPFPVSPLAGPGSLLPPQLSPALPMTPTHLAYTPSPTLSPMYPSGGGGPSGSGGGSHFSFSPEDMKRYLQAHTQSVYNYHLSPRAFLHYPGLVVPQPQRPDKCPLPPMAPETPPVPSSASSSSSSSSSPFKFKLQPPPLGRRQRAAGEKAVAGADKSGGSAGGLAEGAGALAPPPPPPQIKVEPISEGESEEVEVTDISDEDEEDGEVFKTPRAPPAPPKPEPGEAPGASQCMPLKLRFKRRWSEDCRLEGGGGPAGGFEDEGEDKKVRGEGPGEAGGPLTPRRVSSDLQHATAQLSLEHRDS
Procedure, shortened: (§1)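 Beads coated with glutathione captured GST-fused human transcription factors that had been expressed in yeast, and the factors were then given DNA barcodes and pooled with a tag-only sample. The pools were incubated with 200 nmole of a random double-stranded 16-mer DNA library in Tris/NaCl/DTT/glycerol buffer for 30 min at room temperature, washed, crosslinked with 0.1% formaldehyde and proximity-ligated with BsaI/T4 ligase at 37 °C for 1 h. PCR amplification and Illumina NextSeq500 sequencing came last. Binding signal is each hexamer's read frequency for a factor divided by its frequency for the tag-only sample.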

ETV3L = molecular target: T2, ETV3L (Homo sapiens, UniProt Q6ZN32 1-361)
T2 sequence: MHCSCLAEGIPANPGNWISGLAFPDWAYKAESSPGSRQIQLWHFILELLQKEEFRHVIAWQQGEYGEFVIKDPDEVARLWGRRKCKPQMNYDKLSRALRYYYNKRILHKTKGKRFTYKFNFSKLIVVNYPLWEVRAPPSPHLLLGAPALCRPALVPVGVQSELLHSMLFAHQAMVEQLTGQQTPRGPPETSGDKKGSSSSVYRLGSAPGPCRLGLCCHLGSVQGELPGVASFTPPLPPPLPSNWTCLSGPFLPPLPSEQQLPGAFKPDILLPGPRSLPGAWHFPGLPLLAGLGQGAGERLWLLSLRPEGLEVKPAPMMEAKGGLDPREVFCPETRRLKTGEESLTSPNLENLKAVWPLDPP
Procedure, shortened: as §1

ETS2 = molecular target: T3, ETS2 (Homo sapiens, UniProt P15036 1-469)
T3 sequence: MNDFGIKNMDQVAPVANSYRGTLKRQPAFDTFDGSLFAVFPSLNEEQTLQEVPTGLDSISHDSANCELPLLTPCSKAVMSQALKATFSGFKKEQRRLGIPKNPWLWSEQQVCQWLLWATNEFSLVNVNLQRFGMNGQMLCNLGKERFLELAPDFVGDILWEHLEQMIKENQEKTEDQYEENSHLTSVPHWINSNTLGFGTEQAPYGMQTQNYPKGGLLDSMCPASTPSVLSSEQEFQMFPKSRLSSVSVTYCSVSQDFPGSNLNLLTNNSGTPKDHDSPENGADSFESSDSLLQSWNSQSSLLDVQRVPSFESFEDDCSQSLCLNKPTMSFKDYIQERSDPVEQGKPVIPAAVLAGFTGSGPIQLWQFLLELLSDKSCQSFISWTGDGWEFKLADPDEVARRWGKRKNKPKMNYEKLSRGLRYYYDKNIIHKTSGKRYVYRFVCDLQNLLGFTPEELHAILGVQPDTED
Procedure, shortened: as §1

SPDEF = molecular target: T4, SPDEF (Homo sapiens, UniProt O95238 1-335)
T4 sequence: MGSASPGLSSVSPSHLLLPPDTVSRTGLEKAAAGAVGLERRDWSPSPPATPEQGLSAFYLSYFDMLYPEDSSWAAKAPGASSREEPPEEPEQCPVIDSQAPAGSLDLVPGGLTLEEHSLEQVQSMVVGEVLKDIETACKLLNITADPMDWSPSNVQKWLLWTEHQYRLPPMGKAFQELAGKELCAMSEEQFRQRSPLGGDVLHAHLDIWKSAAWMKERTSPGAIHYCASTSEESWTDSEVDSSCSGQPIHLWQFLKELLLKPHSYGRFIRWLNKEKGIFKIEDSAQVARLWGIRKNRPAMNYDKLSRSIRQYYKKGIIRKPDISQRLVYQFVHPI
Procedure, shortened: as §1

ETV7 = molecular target: T5, ETV7 (Homo sapiens, UniProt Q9Y603 1-341)
T5 sequence: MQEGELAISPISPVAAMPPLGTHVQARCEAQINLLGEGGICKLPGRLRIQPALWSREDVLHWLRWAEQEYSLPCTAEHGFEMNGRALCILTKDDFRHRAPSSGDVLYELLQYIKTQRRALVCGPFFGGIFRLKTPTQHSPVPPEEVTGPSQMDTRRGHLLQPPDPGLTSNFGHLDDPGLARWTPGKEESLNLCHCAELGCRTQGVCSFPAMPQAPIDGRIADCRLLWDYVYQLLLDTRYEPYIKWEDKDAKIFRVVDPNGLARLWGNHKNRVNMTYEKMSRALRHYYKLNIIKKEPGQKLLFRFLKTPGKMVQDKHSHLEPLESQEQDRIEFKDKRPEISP
Procedure, shortened: as §1

ELF5 = molecular target: T6, ELF5 (Homo sapiens, UniProt Q9UKW6-2 1-255)
T6 sequence: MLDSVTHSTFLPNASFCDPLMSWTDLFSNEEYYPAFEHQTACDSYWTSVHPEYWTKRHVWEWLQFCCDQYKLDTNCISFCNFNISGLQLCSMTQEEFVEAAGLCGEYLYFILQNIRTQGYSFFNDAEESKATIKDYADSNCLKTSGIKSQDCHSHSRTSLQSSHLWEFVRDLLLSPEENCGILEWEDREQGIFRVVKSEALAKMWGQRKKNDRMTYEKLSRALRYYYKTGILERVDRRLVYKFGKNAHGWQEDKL
Procedure, shortened: as §1

ETV3 = molecular target: T7, ETV3 (Homo sapiens, UniProt P41162-2 1-143)
T7 sequence: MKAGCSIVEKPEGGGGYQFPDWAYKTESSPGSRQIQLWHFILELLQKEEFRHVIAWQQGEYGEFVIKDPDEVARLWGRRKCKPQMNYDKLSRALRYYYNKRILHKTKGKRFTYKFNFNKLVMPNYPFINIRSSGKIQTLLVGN
Procedure, shortened: as §1

ETV6 = ETV6 (Homo sapiens, UniProt P41212 1-452)
Procedure, shortened: as §1

ETV6, sequence (P41212 whole entry): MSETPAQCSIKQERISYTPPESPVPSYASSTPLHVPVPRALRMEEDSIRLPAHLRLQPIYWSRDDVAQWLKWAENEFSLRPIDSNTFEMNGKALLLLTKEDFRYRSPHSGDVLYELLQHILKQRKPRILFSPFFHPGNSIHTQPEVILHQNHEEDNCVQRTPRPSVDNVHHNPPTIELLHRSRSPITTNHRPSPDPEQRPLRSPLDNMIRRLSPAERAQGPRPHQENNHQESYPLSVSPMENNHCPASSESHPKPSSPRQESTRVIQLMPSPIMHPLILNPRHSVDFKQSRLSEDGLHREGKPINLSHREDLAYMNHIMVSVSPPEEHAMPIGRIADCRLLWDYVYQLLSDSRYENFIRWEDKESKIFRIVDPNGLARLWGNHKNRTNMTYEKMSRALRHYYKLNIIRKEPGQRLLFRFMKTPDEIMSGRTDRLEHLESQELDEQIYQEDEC

| Sequence | binding signal (ERF) | binding signal (ETV3L) | binding signal (ETS2) | binding signal (SPDEF) | binding signal (ETV7) | binding signal (ELF5) | binding signal (ETV3) | binding signal (ETV6) |
| --- | --- | --- | --- | --- | --- | --- | --- | --- |
| CAATAA | 1.15 fold enrichment (6-mer frequency, TF over GST control) | 1.13 fold enrichment (6-mer frequency, TF over GST control) | 1.19 fold enrichment (6-mer frequency, TF over GST control) | 1.05 fold enrichment (6-mer frequency, TF over GST control) | 1.06 fold enrichment (6-mer frequency, TF over GST control) | 1.06 fold enrichment (6-mer frequency, TF over GST control) | 1.14 fold enrichment (6-mer frequency, TF over GST control) | 1.12 fold enrichment (6-mer frequency, TF over GST control) |
| CTTCAA | 1.41 fold enrichment (6-mer frequency, TF over GST control) | 1.3 fold enrichment (6-mer frequency, TF over GST control) | 1.25 fold enrichment (6-mer frequency, TF over GST control) | 1.34 fold enrichment (6-mer frequency, TF over GST control) | 1.27 fold enrichment (6-mer frequency, TF over GST control) | 1.32 fold enrichment (6-mer frequency, TF over GST control) | 1.29 fold enrichment (6-mer frequency, TF over GST control) | 1.39 fold enrichment (6-mer frequency, TF over GST control) |
| TTCTTC | 1.78 fold enrichment (6-mer frequency, TF over GST control) | 1.83 fold enrichment (6-mer frequency, TF over GST control) | 1.7 fold enrichment (6-mer frequency, TF over GST control) | 1.72 fold enrichment (6-mer frequency, TF over GST control) | 1.7 fold enrichment (6-mer frequency, TF over GST control) | 2.02 fold enrichment (6-mer frequency, TF over GST control) | 1.8 fold enrichment (6-mer frequency, TF over GST control) | 1.93 fold enrichment (6-mer frequency, TF over GST control) |
| CACGTT | 1.36 fold enrichment (6-mer frequency, TF over GST control) | 1.21 fold enrichment (6-mer frequency, TF over GST control) | 1.3 fold enrichment (6-mer frequency, TF over GST control) | 1.18 fold enrichment (6-mer frequency, TF over GST control) | 1.35 fold enrichment (6-mer frequency, TF over GST control) | 1.12 fold enrichment (6-mer frequency, TF over GST control) | 1.19 fold enrichment (6-mer frequency, TF over GST control) | 1.27 fold enrichment (6-mer frequency, TF over GST control) |
| TTAACC | 1.23 fold enrichment (6-mer frequency, TF over GST control) | 1.32 fold enrichment (6-mer frequency, TF over GST control) | 1.29 fold enrichment (6-mer frequency, TF over GST control) | 1.35 fold enrichment (6-mer frequency, TF over GST control) | 1.23 fold enrichment (6-mer frequency, TF over GST control) | 1.28 fold enrichment (6-mer frequency, TF over GST control) | 1.38 fold enrichment (6-mer frequency, TF over GST control) | 1.32 fold enrichment (6-mer frequency, TF over GST control) |
| ATTTTA | 1.27 fold enrichment (6-mer frequency, TF over GST control) | 1.43 fold enrichment (6-mer frequency, TF over GST control) | 1.33 fold enrichment (6-mer frequency, TF over GST control) | 1.23 fold enrichment (6-mer frequency, TF over GST control) | 1.37 fold enrichment (6-mer frequency, TF over GST control) | 1.2 fold enrichment (6-mer frequency, TF over GST control) | 1.26 fold enrichment (6-mer frequency, TF over GST control) | 1.26 fold enrichment (6-mer frequency, TF over GST control) |
| ATGTTA | 1.21 fold enrichment (6-mer frequency, TF over GST control) | 1.2 fold enrichment (6-mer frequency, TF over GST control) | 1.24 fold enrichment (6-mer frequency, TF over GST control) | 1.26 fold enrichment (6-mer frequency, TF over GST control) | 1.23 fold enrichment (6-mer frequency, TF over GST control) | 1.21 fold enrichment (6-mer frequency, TF over GST control) | 1.23 fold enrichment (6-mer frequency, TF over GST control) | 1.28 fold enrichment (6-mer frequency, TF over GST control) |
